# According to PubChem BioAssay AID1063 (University of Pittsburgh Molecular Library Screening Center, 2008):
# Screen size: about 200,000 compounds; about 18,000 (9%) were called active. The sample as a whole holds a higher share of actives than the screen did. Values without a mark were called inactive. Cut-off read from the data, not from the text of the source: active = inhibition above about 50%; inactive = the rest.
# Experiment: Leishmania major promastigote growth inhibition, primary screen (AID 1063);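 note: promastigotes grown with compound for 44 hours at 28 °C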
# Details: Leishmania major promastigotes, resazurin fluorescence viability; at 10 µM; stronger effect = higher value
row,Structure (SMILES),inhibition
1,c1ccc2sc(C3CCCNC3)nc2c1 (centres undefined),31.9%
2,c1cncc(CNCCc2c[nH]c3ccccc23)c1,22.7%
3,O=C(NC(c1ccc(Cl)cc1)P(=O)(Oc1ccccc1)Oc1ccccc1)OCc1ccccc1 (centres undefined),10.2%
4,Cc1cc(/C=C2/C(=O)NC(=O)N(Cc3ccco3)C2=O)c(C)n1-c1ccc(C(=O)O)cc1,-6.68%
5,CC(C)N(CC#CCC1(O)c2ccccc2-c2ccccc21)C(C)C,2.06%
6,CN(C)/C=C(\C=[N+](C)C)c1[nH]ncc1[N+](=O)[O-],-3.98%
7,CN(C)C(=O)Oc1cc(=O)n2c3c(cccc13)CCC2,23.7%
8,Cc1ccc(-n2c(C)cc(/C=C3\C(=O)NC(=O)N(C)C3=O)c2C)cc1C,58% (active)
9,O=C(COC(=O)c1ccccc1)Nc1ccc(Cl)cc1C(=O)c1ccccc1,-3.5%
10,OCC#CC[N+]1(CC#Cc2ccccc2)CCCC1,-1.69%
11,CC(C)(C)c1ccc(OC(=O)N2CCCCC2)cc1,-10.5%
12,CCOC(=O)C(O)(c1ccc(NC(=O)c2ccco2)c(OC)c1)C(F)(F)F (centres undefined),73.8% (active)
13,COc1ccc(C(=O)C2CCCN(Cc3ccc(C)s3)C2)cc1OC (centres undefined),89.4% (active)
14,O=c1[nH]c(=O)n(-c2ccccc2)c(O)c1C=NC12CN3CN(CN(C3)C1)C2,-6.09%
15,CCC(=NCCc1ccccc1)c1c(O)n(C2CCCCC2)c(=O)[nH]c1=O,21%
16,CN1CCN(Cc2ccccc2C(F)(F)F)CC1,0.79%
17,C[N+]12CN3CN(CN(C3)C1)C2,93.8% (active)
18,CCN(N=Nc1nonc1OC)c1nonc1OC,0.16%
19,O=C(COC(=O)Cc1ccccc1)Nc1ccc(F)cc1,0.24%
20,CC(C(=O)Nc1ccc(Cl)cc1Cl)N1CC=C(c2ccccc2)CC1 (centres undefined),-2.71%

row,Structure (SMILES),inhibition
1,N[C@@H](Cc1c[nH]c2ccccc12)c1nnc(SCc2c(F)cccc2Cl)o1,-1.59%
2,O=C1NC(=O)N(c2ccc(F)cc2)C(=O)/C1=C/c1ccc2c(c1)CCCN2Cc1ccccc1,7.8%
3,CN1C2C=C(N(C(=O)c3ccc(Cl)cc3)c3ccccc3)CC1CC2 (centres undefined),-6.27%
4,CCN1CCN(c2ccc([N+](=O)[O-])cc2C#N)CC1,3.77%
5,CCOC(=O)C(O)(c1ccc(N)c(OC)c1)C(F)(F)F (centres undefined),-13.8%
6,COc1cc(Cn2c(N)c(C(=O)NCc3ccco3)c3nc4ccccc4nc32)cc(OC)c1OC,100% (active)
7,O=C(Nc1cccc2ccccc12)N1CCC2(CC1)OCCO2,0.77%
8,Cc1cccc2c(CCN)c[nH]c12,0.35%
9,CN(C)C(=O)NC(O)C(Cl)(Cl)Cl (centres undefined),-1.83%
10,Cn1c(O)c(C=NCCN2CCNCC2)c(=O)n(C)c1=O,-6.59%
11,CC(C)Oc1cccc(C(=O)C2CCCN(C3CCOCC3)C2)c1 (centres undefined),93.2% (active)
12,O=C1/C(=C\c2ccc3c(c2)OCO3)N2CCC1CC2,4.04%
13,O=C(CCN1CCCCC1)NCC(=O)Nc1ccc(Br)cc1C(=O)c1ccccc1,91.4% (active)
14,CN(C)CCCN=Cc1c(O)n(Cc2ccco2)c(=O)[nH]c1=O,-6.14%
15,CN1CCN(c2cc(N3CCNCC3)ccc2[N+](=O)[O-])CC1,44%
16,O=c1[nH]c(=S)n(C2CC2)c(O)c1/C=N/N1CCOCC1,-5.26%
17,COc1ccc(CN2C(=O)NC(=O)/C(=C\c3ccc(OC)c(OC)c3OC)C2=O)cc1,-6.27%
18,Cc1ccsc1C(=O)C1CCCN(Cc2ccc(O)cc2)C1 (centres undefined),83.9% (active)
19,C[N+]1(C)CCOC(O)(c2ccc(-c3ccc(C4(O)C[N+](C)(C)CCO4)cc3)cc2)C1 (centres undefined),20.9%
